Bim-Bcl-XL: inhibitors of Bim-Bcl-XL binding, primary screen, biochemical, multiplexed, bead flow cytometry, human Bcl-XL; Bim peptide-Bcl-XL binding, fluorescence; 190,000 tested, 0.04% active; inhibition, % at 10 µM
Bim-Bcl-B: inhibitors of Bim-Bcl-B binding, primary screen, biochemical, multiplexed, human Bcl-2 family | inhibition, % at 10 µM | Bcl-2-like protein 10 (Homo sapiens), Q9HD36 | bead-based flow cytometry, Bim peptide-Bcl-B binding | 190,000 tested, 0.073% active | AID 951, 2007;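 also: 0% = tracer peptide without compound and 100% = reference inhibitor peptide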
Bim-Bfl-1: inhibitors of Bim binding to Bfl-1, primary screen, biochemical, multiplexed, bead-based flow cytometry; Bcl-2-related protein A1 (Homo sapiens), Q16548; Bim-Bfl-1 binding inhibition; inhibition, % at 10 µM; 190,000 tested, 0.12% active; AID 1008, 2008;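 also: 0% = wells without compound plus tracer and 100% = blocker peptide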
Bcl-2 Bim block: inhibitors of Bim-Bcl-2 binding, primary screen, biochemical, multiplexed, human Bcl-2 family. Apoptosis regulator Bcl-2 (Homo sapiens), P10415. AID 950, 2007. Bead-based flow cytometry, Bim peptide-Bcl-2 binding. 190,000 tested, 0.06% active. inhibition, % at 10 µM; in the data active = inhibition above about 40%;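 also: 0% = no compound wells with probe peptide and 100% = reference peptide inhibitor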
Target sequence (P10415 whole entry, looked up): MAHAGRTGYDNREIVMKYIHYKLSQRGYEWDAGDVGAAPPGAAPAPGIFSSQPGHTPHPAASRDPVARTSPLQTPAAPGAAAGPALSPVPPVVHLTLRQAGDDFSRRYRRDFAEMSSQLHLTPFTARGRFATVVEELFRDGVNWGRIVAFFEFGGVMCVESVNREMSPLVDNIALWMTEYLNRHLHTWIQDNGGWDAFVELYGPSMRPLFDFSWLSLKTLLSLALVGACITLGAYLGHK
Bim-Bcl-W: inhibitors of Bim binding to Bcl-W, primary screen, biochemical, multiplexed, bead-based flow cytometry | Bcl-2-like protein 2 (Homo sapiens), Q92843 | Bim peptide-Bcl-W binding | inhibition, % at 10 µM | 190,000 tested, 0.02% active | AID 952, 2007;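 also: 0% = bound tracer without compound and 100% = peptide blocker; higher means less fluorescent Bim peptide bound to Bcl-W beads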
Bim-BclXL dose: Bim-Bcl-XL interaction inhibitors, hit retest, confirmation, biochemical, dose response, multiplexed, HTS hits. shares compounds with Bim-Bfl-1. bead-based flow cytometry, Bim-Bcl-XL binding. inhibition of binding at 100 µM. 40 tested, under 10 active. AID 2084, 2009; call rule not given here
* = called active by the depositor. Sampled rows, rich in hits. Any-hit rate of the full collection: about 0.19%. Rule as the data show it, unless noted: active = inhibition above about 40%.

How did CN1CCc2nc(SCc3ccccc3Br)c(C#N)cc2C1 do in these assays?
Bim-Bcl-XL: 0; Bim-Bcl-B: 0; Bim-Bfl-1: 4; Bcl-2 Bim block: 2; Bim-Bcl-W: 0

What do the screens show for `COc1ccc(C2CN(C)CC2C(=O)c2ccc(F)cc2)cc1Cl` (configuration not stated)?
Bim-Bcl-XL: 4; Bim-Bcl-B: 77*; Bim-Bfl-1: 59*; Bcl-2 Bim block: 81*; Bim-Bcl-W: 2

Results for Cc1ccc2c(c1)C1CN(C)CCC1N2C(=O)Nc1cccc(Cl)c1 (configuration not stated) ?
Bim-Bcl-XL: 19; Bcl-2 Bim block: 85*; Bim-Bcl-W: 16

Results for O=C1c2ccccc2C2(c3ccc(Cl)cc3)NCCN12 (configuration not stated) ?
Bim-Bcl-XL: -2; Bim-Bcl-B: -4; Bim-Bfl-1: -2; Bcl-2 Bim block: -4; Bim-Bcl-W: -2

Results for Cc1ccc2c(c1)C1CN(C)CCC1N2C(=S)Nc1cccnc1 (configuration not stated) ?
Bim-Bcl-XL: -2; Bim-Bcl-B: -7; Bim-Bfl-1: -4; Bcl-2 Bim block: -3; Bim-Bcl-W: -1

Results for Cc1ccc(-c2nc(N3CCOCC3)s[n+]2-c2ccccc2)cc1 ?
Bim-Bcl-XL: 11; Bim-Bcl-B: -42; Bim-Bfl-1: 53*; Bcl-2 Bim block: 13; Bim-Bcl-W: 4

Results for CN[C@@H]1C[C@@H](c2ccc(Cl)c(Cl)c2)c2ccccc21 ?
Bim-Bcl-XL: -1; Bim-Bcl-B: -1; Bim-Bfl-1: 0; Bcl-2 Bim block: -7; Bim-Bcl-W: -3

How did COC(=O)C1C2c3ccccc3OC1(C)N=c1s/c(=C/c3cnn(C)c3C)c(=O)n12 (configuration not stated) do in these assays?
Bim-Bcl-XL: 18; Bim-Bcl-B: 73*; Bim-Bfl-1: 11; Bcl-2 Bim block: 27; Bim-Bcl-W: 19

Results for CN1CC(C(=O)c2ccc(F)cc2)C(c2c(F)cccc2Cl)C1 (configuration not stated) ?
Bim-Bcl-XL: 7; Bim-Bcl-B: 0; Bim-Bfl-1: 5; Bcl-2 Bim block: 0; Bim-Bcl-W: 5

What do the screens show for `O=C1NC(=O)C2(Cc3c(nc4ccccn4c3=O)N3CCCCCC32)C(=O)N1Cc1ccccc1` (configuration not stated)?
Bim-Bcl-XL: -4; Bim-Bcl-B: 59*; Bim-Bfl-1: -1; Bcl-2 Bim block: 4; Bim-Bcl-W: 0; Bim-BclXL dose: 3.8

Bioassay records from PubChem.
